# A selection: hits, their analogues and other compounds. The true share with any hit is near 1.7%.
# TAG inh: inhibitors of triacylglycerol accumulation; H9c2 cells, Nile Red lipid (TAG) fluorescence; cells loaded with 200 µM oleic acid; inhibition, % at 12.5 µM; actives 0.66% (n = 230,000); AID 651582;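 active = pattern-corrected inhibition of lipid staining of at least 50% with the nuclear-stain viability signal not falling by more than 50%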;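 note: 0% = DMSO wells and 100% = triacsin C control wells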
# CHT inh: inhibitors of human choline transporter CHT. actives 0.86% (n = 310,000). CHT-expressing cells, membrane potential dye, choline response; hits give low values. B-score at 10 µM;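 active = B-score over 3 SD under the library average, and starting fluorescence ratio not unusually high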;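 note: choline stimulus applied at its EC90 after an EC20 pre-addition; B-score computed on integrated fluorescence ratio after choline addition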
# Target sequence (Q9GZV3 whole entry, looked up): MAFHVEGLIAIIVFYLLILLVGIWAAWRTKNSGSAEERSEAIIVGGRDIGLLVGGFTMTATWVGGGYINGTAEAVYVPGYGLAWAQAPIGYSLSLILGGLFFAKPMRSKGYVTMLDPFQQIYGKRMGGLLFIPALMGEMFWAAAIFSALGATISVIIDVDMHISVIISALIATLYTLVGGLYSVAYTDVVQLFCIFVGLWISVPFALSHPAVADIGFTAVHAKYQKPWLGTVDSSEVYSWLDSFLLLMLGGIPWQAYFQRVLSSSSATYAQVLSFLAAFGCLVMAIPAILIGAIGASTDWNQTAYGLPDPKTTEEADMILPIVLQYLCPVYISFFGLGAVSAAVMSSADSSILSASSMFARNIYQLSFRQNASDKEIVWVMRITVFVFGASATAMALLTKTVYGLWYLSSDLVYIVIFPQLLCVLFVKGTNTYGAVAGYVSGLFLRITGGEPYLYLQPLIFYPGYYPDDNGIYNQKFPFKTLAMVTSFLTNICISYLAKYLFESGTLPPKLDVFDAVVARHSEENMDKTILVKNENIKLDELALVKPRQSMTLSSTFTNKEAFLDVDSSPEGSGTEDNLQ
# CHT allo act: allosteric activators of human choline transporter CHT. CHT-expressing cells, membrane potential dye, choline EC20; hits give high values; LV-AA mutant CHT in HEK293 cells. Q9GZV3. B-score at 10 µM. actives 0.49% (n = 310,000);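 active = initial fluorescence not abnormally high and integrated response B-score, plate-corrected, over 3 SD above library mean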
# beta cell repl: induces beta-cell replication in MIN6 cells; MIN6 cells proliferation, ATPlite luminescence, 48 h; cells starved in 0.2% serum; 100% = growth in 10% serum; proliferation, % at 10 µM; actives 0.29% (n = 330,000); AID 2380;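 active = compounds whose signal lies at least 3.5 SD above the mean of all wells on their plate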;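 note: 0% = DMSO-treated cells in low-serum medium and 100% = 10% serum control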
# CHT act confirm: human CHT activation, confirmatory screen; shares compounds with CHT allo act; CHT-expressing cells, membrane potential dye fluorescence (FDSS); % of choline EC20–EC90 response window; HEK293 expressing CHT LV-AA mutant; choline added at its EC20; actives 91% (n = 2,500); activation, % at 10 µM; AID 504833;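 active = primary screen active, with duplicate mean activation above negative control mean plus 3 SD, cut at about 11% in these data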
# HEK293 MP dye: CHT activator counter-screen hit in parental HEK293 cells. ratio readout change at 10 µM, hits read low. membrane potential dye fluorescence (FDSS); measured after EC20 choline addition. actives 62% (n = 2,500). shares compounds with CHT allo act;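 active = duplicate-averaged ratio beyond 3 SD from buffer wells, up or down, though filed actives are nearly all decreases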
# * marks the source's active call; other numbers are inactive results; i = inactive; nt = not tested or not shown.
SMILES,TAG inh,CHT inh,CHT allo act,beta cell repl,CHT act confirm,HEK293 MP dye
c1cncc(Nc2nc(-c3ccncc3)cs2)c1,nt,i,7.5*,4,46*,-49*
COC(=O)/C(C#N)=C/c1ccc(-c2ccc(S(N)(=O)=O)cc2)o1,-3,i,i,3,nt,nt
COc1ccc(S(=O)(=O)N2CCCCCC2)cc1C(=O)N1CCCC(C(F)(F)F)C1 (centres undefined),3,i,10*,0,15*,i
COc1ccc2nc(C)cc(SCC(=O)O)c2c1,-25,i,i,-2,nt,nt
CCN(CC)C(=O)c1cccc(NC(=O)c2ccccc2OCc2c(C)noc2C)c1,-4,nt,nt,2,nt,nt
CCOc1ccc(-c2c[n+]3c(n2-c2ccccc2)CCCCC3)cc1,-13,i,7.2*,-6,15*,i
COc1cc(C(=O)N2CC(=O)Nc3ccccc32)cc(OC)c1OC,25,nt,nt,nt,nt,nt
O=C(NCc1ccccc1)c1ccc(CN2CCC(Cc3ccccc3)CC2)cc1,nt,i,i,-2,nt,nt
CCOC(=O)/C(C#N)=C/c1c(N2CCN(CC)CC2)nc2c(C)cccn2c1=O,nt,i,i,-3,52*,-50*
Cc1cc(=S)n(-c2ccccc2)n1C,-15,i,7*,0,8,i
COc1cc(C2=NC(CO)(CO)CO2)cc(OC)c1OC,-3,i,i,0,nt,nt
COc1ccc(C(CNC(=O)CSc2ccc(Br)cc2C)N2CCOCC2)cc1 (centres undefined),-20,i,i,-2,-1,i
C=CC[n+]1ccc2ccccc2c1C,nt,i,7.7*,-2,65*,-61*
CC(=O)Oc1cccc(N2C(=O)c3cccc4c([N+](=O)[O-])ccc(c34)C2=O)c1,nt,i,i,-5,nt,nt
COc1ccc(S(=O)(=O)Nc2ccc(-n3cnnn3)cc2)cc1[N+](=O)[O-],7,nt,nt,-4,nt,nt
Cc1nnc(SCc2cccc3ccccc23)s1,5,i,i,-2,nt,nt
CC1CCC(C(C)C)C(OC(=O)C[n+]2cc(-c3ccc(Cl)cc3)n3c2CCC3)C1 (centres undefined),-7,i,14*,-6,83*,i
CC1C/C(=N/NC(=O)c2cccc(F)c2)c2ccc(O)cc2C1 (centres undefined),nt,i,i,3,nt,nt
COc1cc(/C=C/C(=O)NC(C)CCc2ccccc2)cc(OC)c1OC (centres undefined),nt,i,i,0,0,i
Cc1sc2nc(SCc3ccc(C(=O)O)cc3)n(Cc3ccco3)c(=O)c2c1C,-8,i,6.7*,-1,32*,i
COc1ccc(NS(=O)(=O)c2ccc(NC(=S)NC(=O)/C=C/c3ccccc3)cc2)nn1,nt,i,i,-2,nt,nt
COc1ccccc1CN1CCC(CNS(=O)(=O)c2cc(-c3onc(C)c3C)ccc2OC)CC1,nt,i,i,-7,39*,-48*
COc1ccc(C[C@H]2CN3C(=NC[C@H]3Cc3ccccc3)N2CCNC(=O)CCC2CCCCC2)cc1,8,i,i,-8,32*,i
CC(=O)Nc1cccc(C(=O)Nc2cc(C(F)(F)F)ccc2-n2cncn2)c1,8,nt,nt,nt,nt,nt
COc1ccc(CN(C)C(C)C(=O)Nc2cccc3ccccc23)cc1 (centres undefined),nt,i,i,0,4,i
COc1cc(C2C(C#N)=C(N)Oc3cc(N)ccc32)cc(OC)c1OC (centres undefined),65*,i,7.7*,-2,40*,i
Cc1ccc(-c2cc(N)n(-c3ccc(F)cc3)n2)cc1,-3,i,i,1,nt,nt
CCN1CCCC(NC(=O)c2cc([N+](=O)[O-])ccc2OC)C1 (centres undefined),nt,i,7.3*,0,36*,-35*
C[n+]1ccccc1/C=C/c1ccc(F)c(F)c1,nt,i,8.3*,-1,58*,-65*
